Data published in PubChem BioAssay AID1159580 (chemical genetic matrix, 2015).
Values joined by “and” are separate entries in the source; they are usually repeats but may differ in a detail not shown here. Equal entries are not always repeated. The whole screen tested about 5,500 compounds, of which about 2,000 (36%) were called active. Another 18% or so got no clear call; they are omitted. Rule as the data show it: active = normalized growth mostly below about 0.91 (no sharp cut-off); inconclusive = no clear call, values can overlap the other calls; inactive = mostly above about 0.92. The list shows a part of the results.

Assay: chemical genetic growth profiling, strain panel (AID 1159580);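 also: tested at 20 µM; growth read once vehicle control cultures reached saturation at 30 °C; 1 = growth at the plate median or of vehicle wells; lower values mean less growth of the strain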
Details: S. cerevisiae deletion strains, growth OD

Measured: normalized growth

COc1cc(O)cc(OC)c1OC
inactive: locus YAL013W, strain DEP1, active compounds read low 1.05 | locus YAL021C, strain ccr4, active compounds read low 0.982 | locus YAL026C, strain drs2, active compounds read low 0.974 | locus YAL030W, strain snc1, active compounds read low 0.977 | locus YBL061C, strain skt5, active compounds read low 0.98 | locus YBR009C, strain hhf1, active compounds read low 0.964 | locus YBR021W, strain FUR4, active compounds read low 1.01 | locus YBR023C, strain chs3, active compounds read low 0.999 | locus YBR171W, strain sec66, active compounds read low 0.978 | locus YBR229C, strain ROT2, active compounds read low 1.01 | locus YBR231C, strain swc5, active compounds read low 0.992 | locus YBR279W, strain paf1, active compounds read low 0.992 | locus YCL011C, strain gbp2, active compounds read low 0.969 | locus YCL016C, strain dcc1, active compounds read low 0.997 | locus YCL029C, strain bik1, active compounds read low 1.01 | locus YCL061C, strain MRC1, active compounds read low 0.986 | locus YCL069W, strain vba3, active compounds read low 0.978 | locus YCR088W, strain abp1, active compounds read low 0.987 | locus YDL005C, strain med2, active compounds read low 0.967 | locus YDL035C, strain GPR1, active compounds read low 1.05 | locus YDL040C, strain nat1, active compounds read low 0.989 | locus YDL074C, strain BRE1, active compounds read low 1.04 | locus YDL101C, strain DUN1, active compounds read low 1.02 | locus YDL134C, strain PPH21, active compounds read low 1.01 | locus YDL185W, strain tfp1, active compounds read low 1 | locus YDL192W, strain arf1, active compounds read low 1.03 | locus YDR001C, strain nth1, active compounds read low 0.972 | locus YDR069C, strain doa4, active compounds read low 0.962 | locus YDR101C, strain arx1, active compounds read low 1 | locus YDR137W, strain rgp1, active compounds read low 0.998 | locus YDR159W, strain sac3, active compounds read low 0.925 | locus YDR162C, strain NBP2, active compounds read low 1.06 | locus YDR195W, strain ref2 0.918 | locus YDR297W, strain sur2, active compounds read low 0.986 | locus YDR318W, strain mcm21, active compounds read low 1.01 | locus YDR334W, strain swr1, active compounds read low 0.975 | locus YDR335W, strain msn5, active compounds read low 0.991 | locus YDR388W, active compounds read low 1.01 | locus YDR392W, strain spt3, active compounds read low 0.942 | locus YDR502C, strain sam2, active compounds read low 0.999 | locus YEL003W, strain gim4, active compounds read low 0.987 | locus YEL037C, strain rad23, active compounds read low 0.988 | locus YEL061C, strain CIN8 (second series), active compounds read low 0.961 | locus YEL061C, strain CIN8, active compounds read low 1.02 | locus YER015W, strain faa2, active compounds read low 1 | locus YER016W, strain bim1, active compounds read low 0.995 | locus YER110C, active compounds read low 1 | locus YER111C, strain swi4, active compounds read low 0.967 | locus YER155C, strain BEM2 (second series), active compounds read low 0.97 | locus YER155C, strain BEM2, active compounds read low 1.02 | locus YER167W, strain BCK2, active compounds read low 1.02 | locus YFR010W, strain ubp6, active compounds read low 0.962 | locus YGL078C, strain dbp3, active compounds read low 1.01 | locus YGL086W, strain mad1, active compounds read low 1.01 | locus YGL167C, strain pmr1, active compounds read low 0.954 | locus YGL173C, strain kem1, active compounds read low 0.99 | locus YGL227W, strain vid30, active compounds read low 0.97 | locus YGL240W, strain doc1, active compounds read low 0.945 | locus YGL248W, strain PDE1, active compounds read low 1.04 | locus YGL253W, strain hxk2, active compounds read low 0.995 | locus YGR135W, strain pre9, active compounds read low 1.01 | locus YGR252W, strain gcn5, active compounds read low 1.03 | locus YHR013C, strain ard1, active compounds read low 0.923 | locus YHR027C, strain rpn1, active compounds read low 0.993 | locus YHR030C, strain SLT2, active compounds read low 1.02 and 0.996 | locus YHR079C, strain IRE1 (second series), active compounds read low 0.995 | locus YHR079C, strain IRE1, active compounds read low 0.983 | locus YHR094C, strain hxt1, active compounds read low 0.992 | locus YHR129C, strain ARP1, active compounds read low 1.02 | locus YHR142W, strain chs7, active compounds read low 1.01 | locus YHR200W, strain rpn10, active compounds read low 1.01 | locus YIL066C, strain RNR3, active compounds read low 1.03 | locus YIL073C, strain SPO22, active compounds read low 1.06 | locus YIL125W, strain kgd1, active compounds read low 1.01 | locus YIR030C, strain dcg1, active compounds read low 1 | locus YJL092W, strain hpr5, active compounds read low 0.982 | locus YJL095W, strain BCK1 (second series), active compounds read low 0.996 | locus YJL095W, strain BCK1, active compounds read low 1.05 and 0.999 | locus YJL115W, strain asf1, active compounds read low 0.992 | locus YJL129C, strain trk1, active compounds read low 0.97 | locus YJL134W, strain LCB3, active compounds read low 1.03 | locus YJL154C, strain vps35, active compounds read low 0.983 | locus YJL164C, strain tpk1, active compounds read low 0.971 | locus YJL166W, strain qcr8, active compounds read low 0.993 | locus YJL168C, strain set2, active compounds read low 1.01 | locus YJL187C, strain SWE1 (second series), active compounds read low 1.03 | locus YJL187C, strain SWE1, active compounds read low 0.977 | locus YJR043C, strain POL32, active compounds read low 1.05 | locus YJR066W, strain TOR1, active compounds read low 0.905 | locus YKL009W, strain mrt4, active compounds read low 1.05 | locus YKL068W, active compounds read low 1.01 | locus YKL085W, strain MDH1 (second series), active compounds read low 1.02 | locus YKL085W, strain MDH1, active compounds read low 1.02 | locus YKL160W, strain elf1, active compounds read low 1 | locus YKR001C, strain vps1, active compounds read low 1.01 | locus YKR026C, strain gcn3, active compounds read low 0.945 | locus YKR091W, strain srl3, active compounds read low 0.968 | locus YLL001W, strain dnm1, active compounds read low 0.994 | locus YLL026W, active compounds read low 0.998 | locus YLL041C, strain sdh2, active compounds read low 1 | locus YLR027C, strain aat2, active compounds read low 0.986 | locus YLR039C, strain RIC1, active compounds read low 1.11 | locus YLR058C, strain SHM2, active compounds read low 1.03 | locus YLR102C, strain apc9, active compounds read low 0.99 | locus YLR113W, strain HOG1, active compounds read low 1.04 | locus YLR221C, strain rsa3, active compounds read low 0.97 | locus YLR258W, strain gsy2, active compounds read low 0.996 | locus YLR262C, strain YPT6 (second series), active compounds read low 0.992 | locus YLR262C, strain YPT6, active compounds read low 1.15 | locus YLR268W, strain sec22, active compounds read low 1.03 | locus YLR320W, strain mms22, active compounds read low 0.984 | locus YLR342W, strain FKS1 (second series), active compounds read low 1.04 | locus YLR342W, strain FKS1, active compounds read low 0.957 | locus YLR357W, strain rsc2, active compounds read low 0.948 | locus YLR370C, strain arc18, active compounds read low 0.955 | locus YLR371W, strain rom2, active compounds read low 1 | locus YLR384C, strain iki3, active compounds read low 0.937 | locus YLR418C, strain cdc73, active compounds read low 1.01 | locus YML016C, strain PPZ1, active compounds read low 1.02 | locus YML032C, strain rad52, active compounds read low 1.01 | locus YML120C, strain ndi1, active compounds read low 0.97 | locus YML124C, strain tub3, active compounds read low 1.01 | locus YMR058W, strain fet3, active compounds read low 0.97 | locus YMR078C, strain ctf18, active compounds read low 1 | locus YMR125W, strain sto1, active compounds read low 0.984 | locus YMR129W, active compounds read low 0.962 | locus YMR205C, strain PFK2, active compounds read low 0.95 | locus YMR223W, strain ubp8, active compounds read low 0.993 | locus YMR231W, strain pep5, active compounds read low 0.994 | locus YMR307W, strain GAS1, active compounds read low 1.08 | locus YNL067W, strain RPL9B, active compounds read low 1.03 | locus YNL071W, strain lat1, active compounds read low 0.994 | locus YNL128W, strain TEP1, active compounds read low 1.07 | locus YNL153C, strain GIM3, active compounds read low 1.01 | locus YNL183C, strain NPR1, active compounds read low 0.928 | locus YNL209W, strain ssb2, active compounds read low 0.983 | locus YNL233W, strain BNI4, active compounds read low 1.03 | locus YNL248C, strain rpa49, active compounds read low 1 | locus YNL250W, strain rad50, active compounds read low 1.03 | locus YNL271C, strain bni1, active compounds read low 1.01 | locus YNL298W, strain CLA4, active compounds read low 1 | locus YNL307C, strain MCK1, active compounds read low 0.996 | locus YNL322C, strain KRE1 (second series), active compounds read low 0.964 | locus YNR049C, strain mso1, active compounds read low 0.986 | locus YNR052C, strain pop2, active compounds read low 0.996 | locus YOL006C, strain TOP1, active compounds read low 1.22 | locus YOL012C, strain htz1 1.19 | locus YOL147C, strain pex11, active compounds read low 1 | locus YOR001W, strain rrp6, active compounds read low 1.01 | locus YOR061W, strain CKA2, active compounds read low 1.04 | locus YOR069W, strain VPS5, active compounds read low 1.01 | locus YOR070C, strain gyp1, active compounds read low 0.993 | locus YOR080W, strain dia2, active compounds read low 0.977 | locus YOR083W, strain WHI5, active compounds read low 1 | locus YOR106W, strain vam3, active compounds read low 1 | locus YOR136W, strain idh2, active compounds read low 1.01 | locus YOR144C, strain elg1, active compounds read low 1 | locus YOR184W, strain ser1, active compounds read low 1.05 | locus YOR231W, strain MKK1, active compounds read low 1 | locus YOR265W, strain rbl2, active compounds read low 0.96 | locus YOR270C, strain vph1, active compounds read low 0.986 | locus YOR290C, strain snf2, active compounds read low 0.921 | locus YOR316C, strain cot1, active compounds read low 0.993 | locus YPL051W, strain arl3, active compounds read low 1.01 | locus YPL078C, strain atp4, active compounds read low 0.988 | locus YPL106C, strain sse1, active compounds read low 0.944 | locus YPL240C, strain hsp82, active compounds read low 0.981 | locus YPL256C, strain CLN2, active compounds read low 0.978 | locus YPR119W, strain clb2, active compounds read low 1 | locus YPR141C, strain kar3, active compounds read low 1.01 | locus YPR163C, strain tif3, active compounds read low 1 | locus YPR167C, strain met16, active compounds read low 1.01 | strain wtn01, active compounds read low 1.02
